# CYP2C19 act: increases human CYP2C19 enzyme activity; P33261; recombinant CYP2C19, luciferin-H EGE luminescence; stronger effect = higher value; 0 = fully inhibited enzyme, 1 = untreated enzyme; activation factor at 5 µM; 96,000 tested, under 10 active; AID 1025;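 active = activation factor of at least 2 at 5 µM in the primary screen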
# Mac1 fbg inh: CD11b/CD18-fibrinogen binding inhibition; inhibition, % at 10 µM; P05107+P11215; 93,000 compounds, 0.54% hits; K562 CD11b/CD18 adhesion to fibrinogen, ATPlite luminescence; Mn2+ added to activate the integrin;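 active = primary inhibition of 50% or more at 10 µM, then 40% or more on retest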
# Target sequence (P05107 whole entry, looked up, other chains not shown): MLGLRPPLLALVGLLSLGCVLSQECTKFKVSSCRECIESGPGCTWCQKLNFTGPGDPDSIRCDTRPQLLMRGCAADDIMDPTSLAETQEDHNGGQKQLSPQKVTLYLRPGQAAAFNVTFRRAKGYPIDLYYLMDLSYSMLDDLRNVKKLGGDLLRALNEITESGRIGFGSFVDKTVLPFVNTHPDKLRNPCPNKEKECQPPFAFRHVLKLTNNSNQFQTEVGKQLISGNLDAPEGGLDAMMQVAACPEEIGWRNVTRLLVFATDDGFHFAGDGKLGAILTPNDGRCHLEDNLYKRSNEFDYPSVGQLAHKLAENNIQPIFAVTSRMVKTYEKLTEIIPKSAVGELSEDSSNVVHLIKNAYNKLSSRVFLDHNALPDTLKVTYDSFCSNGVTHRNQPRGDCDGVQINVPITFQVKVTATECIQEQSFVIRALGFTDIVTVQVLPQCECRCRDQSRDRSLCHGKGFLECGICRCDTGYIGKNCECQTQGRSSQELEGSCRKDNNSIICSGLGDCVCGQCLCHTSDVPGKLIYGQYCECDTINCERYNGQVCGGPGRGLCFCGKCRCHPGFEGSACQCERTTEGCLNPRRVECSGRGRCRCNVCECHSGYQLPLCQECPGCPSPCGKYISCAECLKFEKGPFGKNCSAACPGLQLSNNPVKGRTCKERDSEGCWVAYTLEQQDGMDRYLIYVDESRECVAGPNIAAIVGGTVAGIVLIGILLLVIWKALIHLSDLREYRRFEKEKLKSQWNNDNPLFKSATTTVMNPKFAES
# CD11b adhes enh: increases human CD11b/CD18 adhesion to fibrinogen; activation, % at 10 µM; K562 CD11b/CD18 adhesion to fibrinogen, ATPlite luminescence; 93,000 compounds, 0.07% hits;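 active = 10 µM primary screen giving 50% or more activity, confirmed by 40% or more on retest at that dose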
# CYP2C19 inhib: blocks human cytochrome P450 2C19. inhibition, % at 5 µM. 96,000 compounds, 21% hits. P33261. CYP2C19 Supersomes, luciferin-H EGE luminescence, 30 min;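 active = CYP2C19 inhibition above a set limit at 5 µM in the primary screen, cut at about 50% in these data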
# CYP2C9 activ: increases human cytochrome P450 2C9 activity; P11712; recombinant CYP2C9, luciferin-H conversion, luminescence; stronger effect = higher value; factor 1 = untreated enzyme, 0 = blocked; activation factor at 5 µM; 96,000 compounds, 1.4% hits;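 active = activation factor of 2 or more for CYP2C9 at a 5 µM dose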
# CYP2C9 inhib: inhibitors of human CYP2C9; P11712; CYP2C9 Supersomes, luciferin-H conversion, luminescence; inhibition, % at 5 µM; 96,000 compounds, 20% hits; AID 777;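 active = blocking of liver enzyme CYP2C9 beyond about 50% at 5 µM, limit read from the data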
# Numbers stand for hits; n = inactive; x = no result shown. A selection: hits, their analogues and other compounds. The true share with any hit is near 28%.
SMILES,CYP2C19 act,Mac1 fbg inh,CD11b adhes enh,CYP2C19 inhib,CYP2C9 activ,CYP2C9 inhib
C=CCN(CCNP(=O)(OCC)OCC)CP(=O)(OCC)OCC,n,x,x,n,n,n
CCN(CC)S(=O)(=O)c1ccc(NC(=O)c2ccccn2)cc1,n,n,n,n,n,n
CCCN(CCC)S(=O)(=O)c1ccc(C(=O)Nc2nnc(CSC)o2)cc1,n,n,n,n,n,n
Cc1ccc(NC(=S)NCc2cccnc2)cc1,n,x,x,70,n,n
Cc1ccc([N+](=O)[O-])cc1NC(=O)CN(C(=O)c1ccc(Cl)cc1)C1CCCCC1,n,x,x,n,n,n
CCCCNC(=O)c1cccc(C(=O)NCCCC)c1,n,n,n,n,n,n
CCC(=O)N1c2ccc(S(=O)(=O)CCC(=O)N3CCn4c3nc3ccccc34)cc2CC1C (stereo unspecified),n,x,x,n,n,n
COc1ccccc1-n1cnc2cc(NS(=O)(=O)c3ccc(Br)cc3)ccc21,n,n,n,98.4,n,99.4
C=CCNC(=S)N1CCN(c2ccc([N+](=O)[O-])cc2)CC1,x,n,n,x,x,x
CN1/C(=C\C(=O)COC(=O)Cn2nnc(-c3ccccc3)n2)C(C)(C)c2ccccc21,n,n,n,n,n,73.7
COc1ccc(S(=O)(=O)N2CCN(C(=O)c3cccs3)CC2)cc1,n,n,n,93.6,n,n
COc1ccc(C)cc1NC(=S)N1CCN(c2ccccn2)CC1,x,n,n,x,x,x
CC1Cc2ccccc2N1C(=O)CSc1nnc(-c2ccc(S(=O)(=O)N3CCCC3)cc2)o1 (stereo unspecified),n,n,n,66,n,88
O=C(c1ccco1)N1CCN(C(=O)c2cc3c(=O)oc4ccccc4c3s2)CC1,n,n,n,n,n,61.0
CCn1c(SCC(=O)Nc2nc(-c3ccccc3)cs2)nnc1-c1ccccc1,n,n,n,93.6,n,96.0
CCN(CC)S(=O)(=O)c1cccc(-c2nnc(SCC(=O)NC3CCCC3)n2N)c1,n,n,n,n,n,n
COc1ccc(C(OC(=O)c2cccs2)C(=O)NCC2CCCO2)cc1 (stereo unspecified),n,n,n,63.0,n,n
Cc1ccc(C(=O)Nc2ccccc2SCC2CSc3nc4ccccc4c(=O)n32)cc1 (stereo unspecified),n,x,x,n,n,n
O=C(CSc1nnc(-c2ccco2)n1CC1CCCO1)NC1CCCC1 (stereo unspecified),n,n,n,54,n,n
COc1cccc(CN2C(=O)C3CCCN3c3ccc(S(=O)(=O)N4CCOCC4)cc32)c1 (stereo unspecified),n,x,x,n,n,62
COc1ccc(CC(C)N2CCN(Cc3ccccc3)CC2)c(OC)c1 (stereo unspecified),n,n,n,n,n,n
CCOC(=O)c1ccc(CSc2nnc(C)n2N)o1,n,n,n,n,n,n
COc1ccc(NC(=O)COc2ccccc2)c(OC)c1,n,n,n,91.6,n,83.5
Cc1nc(N)c(C#N)c(-c2cccnc2)c1C,n,x,x,n,2,n
CCOc1ccc(Oc2cc(NC(=O)c3ccco3)cc([N+](=O)[O-])c2)cc1,n,n,n,n,n,53
SMILES,CYP2C19 act,Mac1 fbg inh,CD11b adhes enh,CYP2C19 inhib,CYP2C9 activ,CYP2C9 inhib
CCOC(=O)C1CCCN(C(=O)c2ccc(CNc3c(N4CCC(C)CC4)c(=O)c3=O)cc2)C1 (stereo unspecified),n,n,n,n,n,55
CC(=O)Oc1ccc2c(C)cc(=O)[nH]c2c1,n,n,n,n,n,n
CCN(CC)CCNC(=O)Cc1c(C(=O)O)n(C)c2ccccc12,n,n,n,n,n,n
C=CCn1c(Cc2cccs2)nnc1SCC(=O)Nc1ccc(OC)c(OC)c1,n,x,x,n,n,n
CC(C)(C)n1ncc2c(=O)n(CC(=O)N3CCN(c4ccccc4)CC3)cnc21,n,n,n,n,n,n
COc1ccccc1C(=O)Nc1cc2ccccc2oc1=O,n,n,n,n,n,n
Cc1ccc(/C(O)=C2/C(=O)C(=O)N(Cc3cccnc3)C2c2ccccn2)cc1 (stereo unspecified),n,n,n,66,n,90
CCN(C1CCCCC1)S(=O)(=O)c1ccc(C(=O)O)cc1,n,n,n,n,n,n
O=C(CN1C(=O)S/C(=C/c2cc(Br)cs2)C1=O)N1CCOCC1,x,n,n,x,x,x
O=C(COC(=O)CCCc1nc2ccccc2s1)Nc1ncc(Cl)cc1Cl,x,n,n,x,x,x
COc1ccc(-c2nnn(CCC(=O)O)n2)cc1,n,n,n,n,n,n

# Assay outcomes from PubChem BioAssay.
